Bioassay records: PubChem, The Scripps Research Institute Molecular Screening Center
Shown are actives, neighbours in structure and some others; about 4.1% of the full set was active somewhere.
ssDAF12 agonist: activates DAF-12 receptor from parasite S. stercoralis | activation, % at 6.8 µM | AID 652126 | 1% of 370,000 active | HEK293 ssDAF-12/GRIP1 lit1-tk-luc reporter, luminescence; % of 3 µM dafachronic acid response;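 active = activation above the mean over all tested compounds plus 3 SD, cut at about 0.9% in these data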;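 also: 0% = DMSO-only wells and 100% = 3 µM delta7-dafachronic acid wells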
hgDAF12 agonist: agonists of H. glycines DAF-12 nuclear receptor; HEK293 GAL4-hgDAF12 UAS-luciferase reporter, agonist luminescence; normalized to butyrate control; activation, % at 6.8 µM; AID 687014; 1.8% of 370,000 active;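 active = activation above a cutoff set at the mean of all screened compounds plus 3 SD, cut at about 10% in these data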;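 also: 0% = DMSO wells and 100% = sodium butyrate wells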
DAX1 inh-1: inhibitors of human orphan nuclear receptor DAX1 (NR0B1); inhibition, % at 6.75 µM; 0.99% of 340,000 active; HEK293 Gal4-DAX1 luciferase reporter, luminescence; AID 504766;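 active = inhibition above the mean over all tested compounds plus 3 SD, cut at about 4.2% in these data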;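 also: 0% = DAX1-transfected cells with DMSO and 100% = empty-vector control cells with DMSO; inhibition shows as a rise in luminescence from relieved DAX1 repression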
Target sequence (P51843 207-470 limits assumed): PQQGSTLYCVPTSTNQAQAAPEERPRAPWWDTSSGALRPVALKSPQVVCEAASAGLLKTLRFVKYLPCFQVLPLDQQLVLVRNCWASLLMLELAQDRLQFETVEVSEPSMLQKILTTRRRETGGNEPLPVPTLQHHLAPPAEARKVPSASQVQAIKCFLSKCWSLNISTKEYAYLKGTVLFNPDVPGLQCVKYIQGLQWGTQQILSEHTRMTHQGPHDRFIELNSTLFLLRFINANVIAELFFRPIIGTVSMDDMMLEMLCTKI
hcDAF12 agonist: H. contortus DAF-12 activation, primary screen; activation, % at 6.8 µM; 1.4% of 370,000 active; HEK293 hcDAF-12 lit1-tk-luc reporter, luminescence; 0% DMSO, 100% Δ7-dafachronic acid; AID 652067;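 active = activation above the mean of all tested compounds plus 3 SD, cut at about 5.5% in these data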;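 also: 100% = response to 3 µM Δ7-dafachronic acid high control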
DAX1 inh-2: blocks DAX1 repression of SF-1 activated StAR promoter | HEK293T StAR-luciferase reporter, SF-1/DAX-1 repression relief | inhibition, % at 6.8 µM | 1.1% of 370,000 active;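 active = inhibition above the mean over all tested compounds plus 3 SD, cut at about 3.6% in these data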;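 also: 0% = DAX-1 cells with DMSO and 100% = cells lacking DAX-1 with DMSO; higher inhibition means more luminescence from relief of DAX-1 repression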
DAX1 inh confirm: confirmation of human DAX1 (NR0B1) inhibitors | shares compounds with DAX1 inh-2 | HEK293T StAR-promoter luciferase reporter, SF-1/DAX-1 repression | inhibition, % at 6.8 µM | 87% of 2,400 active | AID 652134;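 active = inhibition above the average of every tested compound plus 3 SD, cut at about 3.8% in these data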;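 also: 0% = DAX-1 cells with DMSO and 100% = no DAX-1 control cells with DMSO; active compounds raise luminescence by relieving repression of the StAR reporter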
Target sequence (P51843 whole entry, looked up): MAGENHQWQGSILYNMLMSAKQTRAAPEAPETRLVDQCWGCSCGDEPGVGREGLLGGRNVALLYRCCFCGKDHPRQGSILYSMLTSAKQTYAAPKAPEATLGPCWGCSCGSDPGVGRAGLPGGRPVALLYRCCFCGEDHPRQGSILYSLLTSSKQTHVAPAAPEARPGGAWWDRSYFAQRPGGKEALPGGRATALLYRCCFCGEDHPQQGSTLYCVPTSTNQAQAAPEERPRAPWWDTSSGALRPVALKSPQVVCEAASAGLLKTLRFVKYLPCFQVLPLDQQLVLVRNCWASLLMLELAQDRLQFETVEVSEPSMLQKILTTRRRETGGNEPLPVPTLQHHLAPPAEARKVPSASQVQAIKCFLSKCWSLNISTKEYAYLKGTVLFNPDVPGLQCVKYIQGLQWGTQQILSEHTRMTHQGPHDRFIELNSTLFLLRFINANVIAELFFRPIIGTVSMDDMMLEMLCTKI
SF1 AF2mut Luc: nonselective inhibitor or artifact in SF-1 mutant DAX1 counter-screen; shares compounds with DAX1 inh-2; HEK293 StAR-luciferase, SF-1 AF2 mutant, luminescence; inhibition, % at 6.8 µM; 78% of 2,400 active;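 active = inhibition above the mean of all tested compounds plus 3 SD, cut at about 3% in these data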;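 also: 0% = DAX-1 transfected cells with DMSO and 100% = cells without DAX-1 with DMSO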
LXRb hcDAF ctr: counter-screen for hcDAF-12 agonists: agonists of human LXR-beta. shares compounds with hcDAF12 agonist. activation, % at 6.8 µM. HEK293 Gal4-LXR tk-luc reporter, luminescence, 24 h; normalized: DMSO 0%, positive control 100%. 3,400 tested, under 10 active. AID 743027;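 active = mean percent activation of the reporter above a cutoff set as the average over tested compounds plus their standard deviation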
hcDAF12 ag: confirmation of H. contortus DAF-12 agonists | shares compounds with hcDAF12 agonist | HEK293 hcDAF-12 lit1-tk-luc reporter, luminescence; % of Δ7-dafachronic acid response | activation, % at 6.8 µM | 61% of 3,400 active | AID 743032;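 active = mean activation across triplicate tests above the threshold derived from the earlier primary screen, cut at about 5.5% in these data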;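 also: 0% = DMSO only wells and 100% = 3 µM Δ7-dafachronic acid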
hgDAF12 ag: confirmation of H. glycines DAF-12 agonists. shares compounds with hgDAF12 agonist. HEK293 GAL4-hgDAF12 luciferase reporter, agonist mode; percent of butyrate response. activation, % at 6.8 µM. 80% of 3,300 active;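 active = mean activation over triplicate wells above the hit cutoff derived from the earlier primary screen, cut at about 11% in these data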;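 also: 0% = DMSO low control and 100% = 2 mM sodium butyrate high control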
LXR ag 2: activates human LXR-beta, counter-screen for DAF-12 agonists; shares compounds with hgDAF12 agonist; 3,300 tested, under 10 active; activation, % at 6.8 µM; HEK293 Gal4-LXR luciferase reporter, 24 h; AID 743051;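 active = mean activation of the triplicate above a set limit carried over from the primary screen, none filed active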
* hit, by the source's call; / = no result shown; + = active, no number.

SMILES | ssDAF12 agonist | hgDAF12 agonist | DAX1 inh-1 | hcDAF12 agonist | DAX1 inh-2 | DAX1 inh confirm | SF1 AF2mut Luc | LXRb hcDAF ctr | hcDAF12 ag | hgDAF12 ag | LXR ag 2
CCN1CCN(c2ccc(NC(=O)c3ccco3)cc2)CC1 | -1 | 14* | 1 | 4 | 8.0* | 4.9* | 5.4* | / | / | 13* | 0
Cc1ccc(NC(=O)C(C)OC(=O)c2n[nH]c3ccccc23)cc1 (centres undefined) | -1 | 8 | 1 | 0 | 1 | / | / | / | / | / | /
CN(C)c1ccc(-c2csc(C(O)c3ccccc3)n2)cc1 (centres undefined) | 0 | 14* | / | 4 | 6.4* | 9.5* | 8.6* | / | / | 19* | 1
C(=N\Nc1nc2ccccc2s1)/c1cccs1 | 3.3* | 16* | 3 | 20* | 7.0* | 18* | 12* | 2 | 17* | 24* | 1
Cc1ccc(NC(=O)COc2ccccc2[N+](=O)[O-])nc1 | 1.7* | 18* | -1 | 7.3* | 4.7* | 11* | 5.9* | 2 | 9.3* | 12* | 1
Cc1cccc(-n2ncc3c(NCc4cccnc4)ncnc32)c1 | -1 | 13* | 2 | -1 | 4.7* | 8.1* | 4.2* | / | / | 12* | 0
CCOC(=O)Cc1nc(N2CCN(CCO)CC2)c2c(C)c(C(=O)OCC)sc2n1 | -1 | -1 | / | -2 | 1 | / | / | / | / | / | /
C=CCN=C1NC(c2cccc(C(F)(F)F)c2)C(C(=O)OC)=C(C)N1Cc1ccccc1C(F)(F)F (centres undefined) | -1 | 1 | / | 0 | 1 | / | / | / | / | / | /
O=C(NOCc1ccccc1)c1ccc([N+](=O)[O-])cc1 | 1.8* | 15* | 0 | 2 | 7.3* | 9.7* | 5.2* | / | / | 12* | 1
O=C(CCCCCCC(=O)Nc1ccccc1)NO | 2.0* | 41* | 13* | 12* | 33* | + | -6 | 0 | 7.0* | 41* | 1
CCCCOc1ccc(C(=O)n2ccc3ccc(-c4ccc5ccn(Cc6ccc(OC)cc6)c5c4)cc32)cc1 | -1 | -2 | / | -1 | -2 | / | / | / | / | / | /
CSc1nnc(-c2ccccc2)c(-c2ccccc2)n1 | -2 | -2 | 0 | -2 | 0 | / | / | / | / | / | /
O=C(CC1SC(N2CCCC2)=NC1=O)Nc1ccc(C(=O)Nc2ncccc2O)cc1 (centres undefined) | 1 | 38* | 3 | 3 | 25* | 40* | 22* | / | / | 43* | 0
Cc1ccc(OCCSc2ncccn2)c(C)c1 | 0 | 23* | 5.1* | 4 | 8.2* | 12* | 8.2* | / | / | 16* | 1
CCOC(=O)[C@]12CCCC=C1N(Cc1ccc(OC)cc1)C(=O)[C@@H]2CC(=O)N1CCCCC1 | -1 | -2 | / | -1 | -1 | / | / | / | / | / | /
Cc1ccc(SCC(=O)NC2CCS(=O)(=O)C2)cc1C (centres undefined) | 0 | 1 | 0 | 0 | 1 | / | / | / | / | / | /
COc1cc(OC)cc(C(=O)NCC(=O)OCc2nc3ccccc3s2)c1 | 1.8* | 14* | 6.9* | 11* | 4.8* | 13* | 7.4* | 1 | 11* | 13* | 0
Cc1cccc(-n2ncc3c(N4CCCC4)ncnc32)c1 | 1 | 18* | -1 | 5 | 7.4* | 16* | 6.9* | / | / | 16* | 1
Cc1ccc(C(=O)Cn2nnc3ccccc32)cc1C | 0 | 17* | 2 | 5.9* | 4.8* | 9.3* | 5.7* | / | / | 17* | 1
N#C/C(=N\Nc1ccc(F)cc1)C(=N)N1CCCCC1 | 0.9* | 18* | 5.3* | 8.1* | 6.0* | 18* | 7.1* | 1 | 5 | 18* | 1
Cn1c(NC(=O)CCC2CCCCC2)cc(=O)n(C)c1=O | 0 | 14* | 3 | 5 | 5.6* | 12* | 6.0* | / | / | 12* | 1
C[C@@H]1CN([C@H](C)CO)C(=O)CCCn2cc(nn2)CO[C@H]1CN(C)S(=O)(=O)c1ccc(Cl)cc1 | -1 | -1 | / | -1 | 0 | / | / | / | / | / | /
Cc1ccc(NC(=O)C2(S(=O)(=O)c3ccc(C)cc3)CC2)cc1 | / | / | 0 | / | / | / | / | / | / | / | /
CN(C)c1ccc(C(=S)NCc2ccco2)cc1 | 0.9* | 16* | -2 | 7.5* | 5.2* | 11* | 5.6* | 2 | 10* | 20* | 1
COC(=O)[C@@]12CCCCC=C1N(CCc1ccc(Cl)cc1)C(=O)[C@H]2CC(=O)NCCC(C)C | -1 | -2 | / | -1 | -1 | / | / | / | / | / | /
SMILES | ssDAF12 agonist | hgDAF12 agonist | DAX1 inh-1 | hcDAF12 agonist | DAX1 inh-2 | DAX1 inh confirm | SF1 AF2mut Luc | LXRb hcDAF ctr | hcDAF12 ag | hgDAF12 ag | LXR ag 2
COc1ccc(-c2nc3ccccc3s2)cc1NC(C)=O | 0 | 19* | 2 | 9.6* | 8.9* | 8.2* | 4.0* | 1 | 7.8* | 16* | 1
Cc1ccc(NC(=O)COc2ccc3oc4c(c3c2)CCCC4)nc1 | -1 | 1 | -1 | -2 | -1 | / | / | / | / | / | /
CCc1cccc(C)c1NC(=O)CN1C(=O)c2ccccc2S1(=O)=O | -1 | 1 | 2 | 0 | 0 | / | / | / | / | / | /
N=NC(=O)c1ccccc1Nc1c(O)[nH]c2ccccc12 | 2.3* | 15* | -3 | 13* | 6.1* | 11* | 7.8* | 1 | 14* | 16* | 1
COC(=O)C1=C(C)N(C)C(=NCC2CC2)NC1CCc1ccccc1 (centres undefined) | -1 | 0 | / | -1 | 0 | / | / | / | / | / | /
Cc1onc(-c2ccccc2)c1C(=O)Nc1ccc(N2CCOCC2)cc1 | -1 | -2 | 1 | -1 | 0 | / | / | / | / | / | /
Cc1cc(C(=O)COC(=O)c2ccc(Cl)c(S(N)(=O)=O)c2)c(C)n1C1CC1 | 0 | 14* | 1 | 2 | 8.0* | 8.3* | 5.4* | / | / | 15* | 0
Cc1ccc2nc(-c3ccccc3)cn2c1 | -2 | -7 | -6 | -2 | -1 | / | / | / | / | / | /
